Measurements taken from PubChem BioAssay.

Tests used:
[1] = molecular target: Tumor necrosis factor receptor superfamily member 10B (Homo sapiens) (UniProt O14763); assay: caspase-8 TRAIL sensitization, hit retest, confirmation, cell-based, NB7+caspase-8, with/without TRAIL, luminescence panel (AID 651596); details: NB7 neuroblastoma + caspase-8, TRAIL sensitization, luminescence viability, with TRAIL, mean of runs, at 10 µM, stronger effect = higher value
[2] = as above; details: NB7 neuroblastoma + caspase-8, without TRAIL, luminescence viability, without TRAIL, mean of runs, at 10 µM

Chain of Tumor necrosis factor receptor superfamily member 10B (Homo sapiens) (O14763 whole entry, looked up): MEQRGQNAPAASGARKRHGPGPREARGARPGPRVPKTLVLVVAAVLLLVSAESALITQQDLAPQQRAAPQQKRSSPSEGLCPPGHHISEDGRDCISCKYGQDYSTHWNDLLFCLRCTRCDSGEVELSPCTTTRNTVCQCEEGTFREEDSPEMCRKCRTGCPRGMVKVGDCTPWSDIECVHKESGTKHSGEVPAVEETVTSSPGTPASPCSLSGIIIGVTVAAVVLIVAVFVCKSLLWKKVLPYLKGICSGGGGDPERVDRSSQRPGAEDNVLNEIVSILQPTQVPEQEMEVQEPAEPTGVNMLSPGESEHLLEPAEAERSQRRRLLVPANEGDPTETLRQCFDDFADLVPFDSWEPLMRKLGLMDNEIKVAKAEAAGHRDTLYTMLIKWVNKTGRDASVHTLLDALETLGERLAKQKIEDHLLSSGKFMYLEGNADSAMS

Compound	activity [1]	activity [2]
CCc1ccc(-c2cc(C(=O)N/N=C/c3c[nH]c4ccccc34)[nH]n2)cc1	41.6%	52.2%
C/C(=N\NC(=O)c1ccccc1O)c1ccc(Br)s1	57.8%	69.5%
CC(C)CC(=O)Nc1nc2c(c(=O)[nH]1)CCCC2	69.3%	66.5%
COCCn1c(C)cc(C(=O)COC(=O)c2n[nH]c3ccccc23)c1C	88.7%	86.9%
COc1ccc(-c2cn3ccccc3n2)cc1[N+](=O)[O-]	50.9%	53%
CC(/C=N/NC(=O)c1ccco1)=C\c1ccccc1	73.5%	71.2%
Cc1ccn2cc(-c3cccc(NC(=O)CCC(=O)O)c3)nc2c1	70.5%	60.1%
O=C(NC1=NCCS1)c1cccs1	-8.57%	-38%
Cc1cc(N/N=C\c2ccccc2)nc(-c2ccccc2O)n1	41.2%	24.4%
CCN(CC)CCN1C(=O)/C(=C\c2ccc(Cl)c([N+](=O)[O-])c2)SC1=Nc1ccc(OC)cc1	82.2%	97.3%
O=C(Nc1ccc2c(c1)OCO2)c1ccc(Cl)cc1Cl	72.1%	67.6%
CN1CCN(c2ccc3sc(-n4ccc5ccccc54)nc3c2)CC1	76.2%	64.5%
CC(O)CC(=O)OC[C@]12CC[C@H]3[C@@](C)(CC[C@H]4C(C)(C)CCC[C@]34C)[C@@H]1CC(C1=CC(=O)OC1O)O2 (stereo partly specified)	87.1%	93%
CCOC(=O)c1sc2nc(-c3ccccc3)ccc2c1N	76.1%	66.1%
CC(/C=N/NC(=O)c1nn(C)c(C)c1Br)=C\c1ccccc1	72.4%	74.6%
Cc1occc1C(=O)O/N=C(\N)c1ccc(Cl)cc1	81.6%	84.7%
C[C@H](NC(=O)c1ncn2c1c(=O)[nH]c1ccc(Br)cc12)c1ccccc1	27.2%	7.95%
Cc1ccc2nc(-c3ccc(NC(=O)COC(=O)c4ccco4)cc3)sc2c1	73.4%	74.6%
CN(C)c1ccc(C(=O)Nc2nc3c(s2)CCCC3)cc1	51.9%	48.6%
O=C(N/N=C/c1cc(Br)cs1)c1ccc2c(c1)OCCO2	78.8%	77.9%
Cc1cc(/C(N)=N/OC(=O)c2ccccc2Cl)no1	63.5%	68.1%
Cc1ccc(-c2nnc(Nc3ccccc3)o2)cc1	59.7%	54.5%
COc1ccccc1N1CCN(c2ccc(-c3ccccc3)nn2)CC1	80.9%	86.2%
